# According to the supplement of paper PMC10849652:
# Of roughly 7,900 targets only a part is listed; those with a hit were picked by preference. About 0.6% of all pairs of compound and target were hits. Unmarked numbers belong to inactive results.
# Key:
# Experiment in all cases: log2 fold change, soluble protein after heating vs DMSO (PISA); higher = thermal stabilisation; K562 cells, 10 uM, 30 min; active = over 0.2 and 3.5 SD of the protein, either way, in both replicates (recomputed)
# [1] = compound: CS(=O)(=O)c1ccc(-c2cnc(N)c(C(=O)Nc3ccccc3)n2)cc1
# Outline: (§1)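 K562 cells at 2×10^6 cells/mL were given 10 μM compound for 30 min. Aliquots then went through 3 min of heating across 48°C-58°C, were pooled, and were extracted in PBS with 0.5% NP-40 at 4°C, and the supernatant after 21,000xg for 90 min was quantified by TMTpro 16plex LC-MS/MS with channel sums equalised. Thermal stability relative to control samples, from duplicates, is given as log2 fold change.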
# crizotinib = compound: C[C@@H](Oc1cc(-c2cnn(C3CCNCC3)c2)cnc1N)c1c(Cl)ccc(F)c1Cl [crizotinib]
# Outline: as §1
# [2] = compound: C[C@@H]1COCCN1C2=NC(=NC(=C2)C3(CC3)S(=O)(=O)C)C4=C5C=CNC5=CC=C4
# Outline: as §1
# [3] = compound: C[C@H](C1=CC=C(C=C1)C(=O)NC2=C3C=CNC3=NC=C2)N
# Outline: as §1
# duvelisib = compound: C[C@H](Nc1ncnc2nc[nH]c12)c1cc2cccc(Cl)c2c(=O)n1-c1ccccc1 [duvelisib]
# Outline: as §1
# gandotinib = compound: Cc1cc(Nc2cc(CN3CCOCC3)c3nc(C)c(Cc4ccc(Cl)cc4F)n3n2)n[nH]1 [gandotinib]
# Outline: as §1
# tozasertib = compound: Cc1cc(Nc2cc(N3CCN(C)CC3)nc(Sc3ccc(NC(=O)C4CC4)cc3)n2)n[nH]1 [tozasertib]
# Outline: as §1
# [4] = compound: Cc1cc(SCc2sc(-c3ccc(C(F)(F)F)cc3)nc2C)ccc1OCC(=O)O
# Outline: as §1
# doramapimod = compound: Cc1ccc(-n2nc(C(C)(C)C)cc2NC(=O)Nc2ccc(OCCN3CCOCC3)c3ccccc23)cc1 [doramapimod]
# Outline: as §1
# ispinesib = compound: Cc1ccc(C(=O)N(CCCN)[C@@H](c2nc3cc(Cl)ccc3c(=O)n2Cc2ccccc2)C(C)C)cc1 [ispinesib]
# Outline: as §1
# bafetinib = compound: Cc1ccc(NC(=O)c2ccc(CN3CC[C@H](N(C)C)C3)c(C(F)(F)F)c2)cc1Nc1nccc(-c2cncnc2)n1 [bafetinib]
# Outline: as §1
# [5] = compound: Cc1cccc(CC(=O)N2CCc3c2ccc(-c2cn(C)c4ncnc(N)c24)c3F)n1
# Outline: as §1
# nilotinib = compound: Cc1cn(-c2cc(NC(=O)c3ccc(C)c(Nc4nccc(-c5cccnc5)n4)c3)cc(C(F)(F)F)c2)cn1 [nilotinib]
# Outline: as §1
# [6] = compound: Cc1nc(Nc2n[nH]c3c2CN(C(=O)N[C@H](CN(C)C)c2ccccc2)C3(C)C)c2sccc2n1
# Outline: as §1
# dasatinib = compound: Cc1nc(Nc2ncc(C(=O)Nc3c(C)cccc3Cl)s2)cc(N2CCN(CCO)CC2)n1 [dasatinib]
# Outline: as §1
# [7] = compound: Cc1ncc(-c2ccnc(Nc3ccc(S(C)(=O)=O)cc3)n2)n1C(C)C
# Outline: as §1
# [8] = compound: Cn1cc(-c2ccc3c(c2)CCN3C(=O)Cc2cccc(C(F)(F)F)c2)c2c(N)ncnc21
# Outline: as §1
# [9] = compound: Cn1cc(-c2ccc3nnc(C(F)(F)c4ccc5ncccc5c4)n3n2)cn1
# Outline: as §1
# tipifarnib = compound: Cn1cncc1[C@@](N)(c1ccc(Cl)cc1)c1ccc2c(c1)c(-c1cccc(Cl)c1)cc(=O)n2C [tipifarnib]
# Outline: as §1
# mubritinib = compound: FC(F)(F)c1ccc(/C=C/c2nc(COc3ccc(CCCCn4ccnn4)cc3)co2)cc1 [mubritinib]
# Outline: as §1
# Sequence of UniProt P54886 (P54886 whole entry, looked up): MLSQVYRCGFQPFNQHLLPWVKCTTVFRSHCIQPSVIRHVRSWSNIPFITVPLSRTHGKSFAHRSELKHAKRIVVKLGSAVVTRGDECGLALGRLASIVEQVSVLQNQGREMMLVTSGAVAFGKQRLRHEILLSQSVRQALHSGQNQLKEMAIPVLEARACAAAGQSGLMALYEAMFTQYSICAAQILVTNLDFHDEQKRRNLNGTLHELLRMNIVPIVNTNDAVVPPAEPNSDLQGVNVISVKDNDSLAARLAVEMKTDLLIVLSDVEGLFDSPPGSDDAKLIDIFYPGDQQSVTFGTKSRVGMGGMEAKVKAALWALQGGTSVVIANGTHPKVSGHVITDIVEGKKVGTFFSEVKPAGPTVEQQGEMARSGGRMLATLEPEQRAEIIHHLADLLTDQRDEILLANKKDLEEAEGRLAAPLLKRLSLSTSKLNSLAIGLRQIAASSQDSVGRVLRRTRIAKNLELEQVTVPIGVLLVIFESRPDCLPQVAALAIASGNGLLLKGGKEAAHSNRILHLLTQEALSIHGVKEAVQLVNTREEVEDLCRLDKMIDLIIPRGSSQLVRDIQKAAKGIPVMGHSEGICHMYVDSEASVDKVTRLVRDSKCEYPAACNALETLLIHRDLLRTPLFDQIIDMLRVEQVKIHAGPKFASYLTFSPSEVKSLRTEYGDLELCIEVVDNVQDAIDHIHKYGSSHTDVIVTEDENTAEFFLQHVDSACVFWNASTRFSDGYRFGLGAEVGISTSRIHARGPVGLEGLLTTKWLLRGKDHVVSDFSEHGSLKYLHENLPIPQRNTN
# Sequence of UniProt O43865 (O43865 whole entry, looked up): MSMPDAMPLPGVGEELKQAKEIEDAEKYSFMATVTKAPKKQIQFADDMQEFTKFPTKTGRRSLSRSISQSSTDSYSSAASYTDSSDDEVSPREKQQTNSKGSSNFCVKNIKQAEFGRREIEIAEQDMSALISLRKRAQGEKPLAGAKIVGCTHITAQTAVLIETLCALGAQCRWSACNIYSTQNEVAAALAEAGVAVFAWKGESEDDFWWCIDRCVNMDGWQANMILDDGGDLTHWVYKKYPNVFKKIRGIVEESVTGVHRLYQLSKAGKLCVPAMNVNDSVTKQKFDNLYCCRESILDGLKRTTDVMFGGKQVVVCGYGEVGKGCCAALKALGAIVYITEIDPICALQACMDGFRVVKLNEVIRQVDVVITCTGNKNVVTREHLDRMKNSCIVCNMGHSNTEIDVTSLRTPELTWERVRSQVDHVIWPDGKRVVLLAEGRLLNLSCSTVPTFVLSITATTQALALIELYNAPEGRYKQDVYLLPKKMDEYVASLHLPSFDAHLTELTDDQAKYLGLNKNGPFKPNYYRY
# Sequence of UniProt Q9Y6H3 (Q9Y6H3 whole entry, looked up): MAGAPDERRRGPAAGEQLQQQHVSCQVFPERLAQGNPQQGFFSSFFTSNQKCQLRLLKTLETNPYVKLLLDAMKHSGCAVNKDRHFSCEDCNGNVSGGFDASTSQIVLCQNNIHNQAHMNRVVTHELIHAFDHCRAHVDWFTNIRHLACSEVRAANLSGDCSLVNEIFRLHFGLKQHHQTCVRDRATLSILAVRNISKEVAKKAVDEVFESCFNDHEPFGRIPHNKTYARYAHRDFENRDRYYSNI
# Sequence of UniProt Q9NRZ7 (Q9NRZ7 whole entry, looked up): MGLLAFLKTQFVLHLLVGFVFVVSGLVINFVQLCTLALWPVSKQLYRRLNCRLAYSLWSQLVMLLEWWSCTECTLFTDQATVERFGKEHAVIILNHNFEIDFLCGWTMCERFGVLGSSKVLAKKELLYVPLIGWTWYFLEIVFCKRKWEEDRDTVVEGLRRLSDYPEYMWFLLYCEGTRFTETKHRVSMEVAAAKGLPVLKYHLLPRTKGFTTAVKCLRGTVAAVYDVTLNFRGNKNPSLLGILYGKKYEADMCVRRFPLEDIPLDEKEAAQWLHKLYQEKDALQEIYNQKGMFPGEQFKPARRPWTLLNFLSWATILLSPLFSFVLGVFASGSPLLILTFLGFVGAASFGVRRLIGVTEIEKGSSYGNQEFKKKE
# Sequence of UniProt Q9Y6E2 (Q9Y6E2 whole entry, looked up): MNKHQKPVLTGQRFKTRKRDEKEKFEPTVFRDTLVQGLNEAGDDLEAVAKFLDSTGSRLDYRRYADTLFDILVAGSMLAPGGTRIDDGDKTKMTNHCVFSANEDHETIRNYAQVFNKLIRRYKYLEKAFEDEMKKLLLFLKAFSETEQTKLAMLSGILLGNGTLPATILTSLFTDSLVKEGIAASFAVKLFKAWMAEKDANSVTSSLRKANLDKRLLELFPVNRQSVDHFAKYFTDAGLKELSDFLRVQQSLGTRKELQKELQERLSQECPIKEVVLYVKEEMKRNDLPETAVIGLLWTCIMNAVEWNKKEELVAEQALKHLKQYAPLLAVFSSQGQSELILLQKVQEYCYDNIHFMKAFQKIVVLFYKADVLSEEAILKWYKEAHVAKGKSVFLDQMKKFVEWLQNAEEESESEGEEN
# Sequence of UniProt P08243 (P08243 whole entry, looked up): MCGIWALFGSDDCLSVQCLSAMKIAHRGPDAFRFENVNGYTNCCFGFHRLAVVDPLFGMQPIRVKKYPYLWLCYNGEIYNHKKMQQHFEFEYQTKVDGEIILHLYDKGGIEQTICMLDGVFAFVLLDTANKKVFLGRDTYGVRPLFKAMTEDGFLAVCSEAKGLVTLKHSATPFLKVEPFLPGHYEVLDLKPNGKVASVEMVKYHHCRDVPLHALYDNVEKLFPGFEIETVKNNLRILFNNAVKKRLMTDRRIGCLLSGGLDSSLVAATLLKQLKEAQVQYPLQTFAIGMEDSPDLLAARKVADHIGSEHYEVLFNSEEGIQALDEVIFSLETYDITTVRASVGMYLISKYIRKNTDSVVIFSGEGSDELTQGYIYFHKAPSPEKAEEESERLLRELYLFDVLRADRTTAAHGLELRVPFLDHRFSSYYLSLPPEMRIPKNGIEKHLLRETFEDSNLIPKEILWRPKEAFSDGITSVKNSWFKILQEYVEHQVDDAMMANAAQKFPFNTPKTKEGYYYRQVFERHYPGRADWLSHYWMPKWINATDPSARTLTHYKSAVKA
# Sequence of UniProt P11310 (P11310 whole entry, looked up): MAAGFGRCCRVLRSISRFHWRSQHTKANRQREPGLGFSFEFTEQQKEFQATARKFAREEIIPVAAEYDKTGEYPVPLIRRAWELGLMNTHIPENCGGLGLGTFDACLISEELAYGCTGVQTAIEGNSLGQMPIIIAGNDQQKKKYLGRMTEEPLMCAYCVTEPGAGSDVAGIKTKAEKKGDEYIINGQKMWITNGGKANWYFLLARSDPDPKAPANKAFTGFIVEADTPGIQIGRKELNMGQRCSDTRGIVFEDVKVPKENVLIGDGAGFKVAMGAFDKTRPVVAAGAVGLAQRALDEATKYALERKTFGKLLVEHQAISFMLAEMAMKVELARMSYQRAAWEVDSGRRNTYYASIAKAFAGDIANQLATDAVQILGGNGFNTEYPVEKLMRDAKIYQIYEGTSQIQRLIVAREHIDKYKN
# Sequence of UniProt P11117 (P11117 whole entry, looked up): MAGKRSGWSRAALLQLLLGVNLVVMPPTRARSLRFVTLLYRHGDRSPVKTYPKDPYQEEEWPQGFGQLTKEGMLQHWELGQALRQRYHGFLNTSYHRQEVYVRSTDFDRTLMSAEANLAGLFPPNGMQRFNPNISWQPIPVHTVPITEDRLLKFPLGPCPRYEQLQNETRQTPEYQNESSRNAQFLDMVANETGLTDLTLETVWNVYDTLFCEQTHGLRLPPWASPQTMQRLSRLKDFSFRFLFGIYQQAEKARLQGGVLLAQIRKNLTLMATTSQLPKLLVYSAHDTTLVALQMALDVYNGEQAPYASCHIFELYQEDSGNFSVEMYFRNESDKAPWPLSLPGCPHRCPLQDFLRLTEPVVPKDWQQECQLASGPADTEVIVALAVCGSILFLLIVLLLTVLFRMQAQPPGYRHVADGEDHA
# Sequence of UniProt Q8NBU5 (Q8NBU5 whole entry, looked up): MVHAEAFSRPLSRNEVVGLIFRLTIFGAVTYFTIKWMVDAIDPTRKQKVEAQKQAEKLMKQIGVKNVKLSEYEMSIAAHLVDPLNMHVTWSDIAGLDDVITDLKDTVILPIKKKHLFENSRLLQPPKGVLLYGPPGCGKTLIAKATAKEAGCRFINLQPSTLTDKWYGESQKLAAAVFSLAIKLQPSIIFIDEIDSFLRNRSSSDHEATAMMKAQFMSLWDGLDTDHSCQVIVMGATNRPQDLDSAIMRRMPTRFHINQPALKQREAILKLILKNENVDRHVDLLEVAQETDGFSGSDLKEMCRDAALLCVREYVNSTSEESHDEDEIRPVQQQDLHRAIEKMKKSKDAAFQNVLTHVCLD
# Sequence of UniProt Q9UI12 (Q9UI12 whole entry, looked up): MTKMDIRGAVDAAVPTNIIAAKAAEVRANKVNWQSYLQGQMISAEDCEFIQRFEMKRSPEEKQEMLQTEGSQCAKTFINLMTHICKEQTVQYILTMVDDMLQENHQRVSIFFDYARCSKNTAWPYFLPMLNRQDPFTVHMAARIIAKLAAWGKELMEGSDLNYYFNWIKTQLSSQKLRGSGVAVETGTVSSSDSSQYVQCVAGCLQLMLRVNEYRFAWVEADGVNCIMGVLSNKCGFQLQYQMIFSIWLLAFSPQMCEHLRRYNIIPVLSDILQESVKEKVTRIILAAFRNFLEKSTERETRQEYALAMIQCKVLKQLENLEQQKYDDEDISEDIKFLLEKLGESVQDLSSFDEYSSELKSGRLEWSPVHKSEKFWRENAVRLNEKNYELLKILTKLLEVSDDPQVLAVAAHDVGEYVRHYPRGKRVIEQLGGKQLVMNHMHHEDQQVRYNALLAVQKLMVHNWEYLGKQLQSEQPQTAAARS
Target,log2 fold change [1],log2 fold change (crizotinib),log2 fold change [2],log2 fold change [3],log2 fold change (duvelisib),log2 fold change (gandotinib),log2 fold change (tozasertib),log2 fold change [4],log2 fold change (doramapimod),log2 fold change (ispinesib),log2 fold change (bafetinib),log2 fold change [5],log2 fold change (nilotinib),log2 fold change [6],log2 fold change (dasatinib),log2 fold change [7],log2 fold change [8],log2 fold change [9],log2 fold change (tipifarnib),log2 fold change (mubritinib)
BZW2 (UniProt Q9Y6E2),0.006,-0.146,0.096,-0.037,-0.001,-0.218,0.011,0.047,-0.047,-0.072,-0.021,0.073,-0.057,-0.04,-0.132,-0.019,0.034,-0.004,-0.158,0.095
ATP1A4 (UniProt Q13733),-0.013,0.091,-0.067,-0.066,0.174,-0.026,-0.053,0.038,-0.086,0.032,0.038,0.036,0.058,-0.041,0.076,0.033,0.028,-0.041,-0.039,0.001
ADK (UniProt P55263),0.144,0.275,0.034,-0.105,0.114,0.276,0.015,-0.061,-0.039,0.112,0.201,0,0.122,0.208,0.387 (active),0.07,0.006,0.241,0.291,0.037
ACSL3 (UniProt O95573),0.009,-0.013,0.011,-0.024,0.043,-0.046,0.001,0.097,-0.033,-0.024,-0.066,0.042,-0.086,-0.048,-0.06,0.011,0.029,0.075,-0.042,0
AHCYL1 (UniProt O43865),0.097,0.018,0.038,0.02,-0.005,0.02,0.007,-0.036,-0.045,-0.015,-0.009,-0.135,0.006,0.029,0.005,0.116,0.041,0.041,-0.014,-0.055
ALDH18A1 (UniProt P54886),-0.281,0.08,-0.13,-0.036,-0.255,-0.323,0.024,0.032,-0.146,0.164,-0.206,0.071,-0.3,-0.15,-0.133,0.042,-0.202,-0.128,-0.141,-0.561 (active)
ASNS (UniProt P08243),0.003,-0.015,0.044,-0.045,0.025,0.002,-0.018,-0.016,-0.026,0.031,-0.055,0.02,0.002,0.021,0,-0.003,0.034,0.015,-0.033,0.012
ACP2 (UniProt P11117),0.06,-0.051,0.017,-0.016,0.023,-0.071,0,-0.031,0.016,-0.036,-0.107,-0.06,0.002,-0.006,0,0.02,0.015,0.03,0.061,-0.008
ACADM isoform 2 (UniProt P11310),0.075,0.022,0.018,-0.073,0.018,0.049,-0.022,-0.01,-0.059,0.052,-0.073,0.002,-0.013,0.025,-0.054,-0.002,0.039,0.024,0.012,0.016
APOB (UniProt P04114),0.066,-0.443,0.083,-0.203,0.003,-0.198,-0.085,0.007,-0.288,-0.55 (active),-0.316,0.032,-0.132,0.013,-0.213,0.051,0.071,-0.021,-0.203,0.011
AP2M1 (UniProt Q96CW1),0.018,-0.066,-0.04,-0.193,-0.036,-0.002,-0.09,-0.007,0.029,0.044,0.042,-0.012,0.012,0.031,0.048,-0.02,-0.013,-0.004,0.02,-0.035
ATP6V1H (UniProt Q9UI12),-0.045,-0.199,0.019,0.003,0.018,0.021,0.06,0.014,0.038,-0.089,-0.057,0.037,-0.015,-0.016,-0.029,0.049,0.025,-0.013,-0.01,0.098
ATP23 (UniProt Q9Y6H3),-0.002,-0.116,0.044,0.072,-0.124,-0.128,0.002,0.046,-0.051,-0.188,-0.1,-0.015,-0.092,0.067,0.041,-0.011,-0.097,0.023,0.081,0.033
ATAD1 (UniProt Q8NBU5),0.004,0.021,-0.013,0.074,-0.032,0.144,-0.013,0.113,-0.003,-0.063,-0.007,0.048,0.02,-0.008,-0.033,-0.002,0.037,-0.026,0.014,-0.028
AGPAT3 isoform 3 (UniProt Q9NRZ7),-0.051,-0.04,0.125,-0.074,0.005,-0.004,-0.002,0.023,0.004,-0.074,-0.057,0.04,-0.012,0.004,-0.092,-0.007,0.033,0.018,-0.025,0.062
AASDH (UniProt Q4L235),-0.04,0.07,0.142,-0.058,0.01,-0.066,-0.017,-0.034,-0.161,-0.236,-0.065,-0.008,-0.079,-0.149,0.063,0.173,0.045,0.024,0.058,0.144
